TDP1 cell noCPT = qHTS for Inhibitors of human tyrosyl-DNA phosphodiesterase 1 (TDP1): qHTS in cells in absence of CPT; DT40 Tdp1-/- hTDP1 cells, no CPT, ATP luminescence, 48 h; Potency, µM (doses to about 46.2 µM), inactives show at the top dose activity change, negative = growth inhibition, most hits filed as inhibitors; 420,000 compounds, 15% hits; AID 686978, 2013; further: potency means the concentration at half of the fitted maximal effect; nearly all actives have a fitted effect of over 55% in size
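DT40 Tdp1-/-;hTDP1 cells, no CPT (DMSO vehicle only), 400 cells/well; compounds pin-transferred; ≥48 hr, 37 °C; CellTiter-Glo 30 min RT dark, luminescence read.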
LDHA inh = blocks human lactate dehydrogenase A; activity change, % (values are at about 110 or 230 µM); 480,000 compounds, 0.15% hits; purified LDHA, NADH/diaphorase-resazurin fluorescence; active compounds read low; AID 1347041; P00338; in the data active means activity change below about -30%; inconclusive means mostly about -25% to -30%;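 further: plate controls were DMSO wells for no effect and wells without enzyme for full effect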
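Remaining NADH was detected by diaphorase (0.133 mg/mL) converting 37 µM resazurin to fluorescent resorufin, read at 0 and 20 minutes. The preceding 5-minute room-temperature reaction used 2 nM LDHA, 0.2 mM sodium pyruvate and 0.06 mM NADH at pH 7.4.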
RORg inh = ROR gamma (mouse) transcription inhibition; P51450; Drosophila S2 Gal4-RORgamma UAS-luciferase reporter, 20 h; Potency, µM (titrated, usually from 53.6 µM), inactives show at the highest dose activity change, negative = inhibition, hits mostly inhibitors; 310,000 compounds, 5.4% hits; AID 2551; further: potency means the concentration at half of the fitted maximal effect; nearly all actives have a fitted effect of over 60% in size
Target sequence (P51450 whole entry, looked up, the tested form may be a part): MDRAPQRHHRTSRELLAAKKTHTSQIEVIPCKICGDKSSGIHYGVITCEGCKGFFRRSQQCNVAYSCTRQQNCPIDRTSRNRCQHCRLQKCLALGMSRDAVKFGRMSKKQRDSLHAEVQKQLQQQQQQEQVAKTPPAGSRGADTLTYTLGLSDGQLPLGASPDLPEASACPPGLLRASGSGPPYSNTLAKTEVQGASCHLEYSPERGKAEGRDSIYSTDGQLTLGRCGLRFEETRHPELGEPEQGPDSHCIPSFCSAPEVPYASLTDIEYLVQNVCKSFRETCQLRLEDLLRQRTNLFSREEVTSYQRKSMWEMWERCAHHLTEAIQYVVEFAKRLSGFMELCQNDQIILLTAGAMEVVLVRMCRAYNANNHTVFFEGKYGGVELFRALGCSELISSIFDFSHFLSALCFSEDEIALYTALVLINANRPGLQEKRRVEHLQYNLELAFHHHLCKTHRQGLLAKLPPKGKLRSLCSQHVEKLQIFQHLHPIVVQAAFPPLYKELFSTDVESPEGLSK
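Drosophila Schneider cells stably carrying a metallothionein-driven Gal4 DBD–ROR gamma fusion and a UAS-Photinus luciferase reporter were exposed to compound for 1 hr, then induced with copper sulfate (700 uM final) for 20 hr at ambient temperature before luminescence reading.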
IL1B secr inh = blocks inflammasome-driven IL-1 beta release; THP-1 LPS/ATP IL-1B secretion, AlphaLISA, 16 h; active compounds read low; activity change, % at 57.5 µM; 360,000 compounds, 4.7% hits; in the data active means activity change below about -50%; inconclusive means mostly about -30% to -49%
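Secreted IL-1B measured by AlphaLISA bead assay after 16 h compound exposure of THP-1 cells; compounds (final up to 57.5 uM) added 1 h before LPS (250 ng/mL) and ATP (1.25 mM) stimulation; lower signal means less secretion.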
Gal4-VP16 FLuc = inhibits Gal4-VP16 luciferase reporter, ROR gamma counter-screen | Drosophila S2 Gal4-VP16 UAS-luciferase, luminescence, 20 h | AID 2546 | 310,000 compounds, 3.5% hits | Potency, µM (highest dose often 53.6 µM), inactives show at the highest dose activity, negative = inhibition, most hits filed as inhibitors;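 further: Gal4-VP16 expression switched on by copper sulfate through the metallothionein promoter; potency means the concentration at half of the fitted maximal effect; nearly all actives have a fitted effect of over 50% in size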
DT40 TDP1 CPT = growth inhibition of DT40 Tdp1-/-;hTDP1 cells with camptothecin (screen for TDP1 inhibitors); chicken DT40 Tdp1-/-;hTDP1 cells + 20 nM CPT, ATP luminescence, 48 h; Potency, µM (series often up to 46.2 µM), without a hit: top-dose activity change, negative = growth inhibition, usual class: inhibitors; 420,000 compounds, 12% hits; AID 686979; further: potency means the concentration at half of the fitted maximal effect; nearly all actives have a fitted effect of over 55% in size
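Cell growth measured by CellTiter-Glo luminescence after a minimum 48 h, 37 C compound exposure with 20 nM CPT in Tdp1-knockout DT40 cells stably expressing hTDP1, seeded 400/well; qHTS titration format.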
An asterisk follows results filed as active; ? = inconclusive; . = not tested or not shown; [ ] = remark or other dose. This is a sample that favours compounds with a hit; in the whole collection about 18% have one here. Unless noted, the call rests on the fitted dose curve; in most records, active means well fitted curve in the direction sought with a large enough effect; inconclusive means small, poorly fitted or top-dose-only effect, or another doubt; inactive means no such curve, though single readings can be large; an effect the other way counts as inactive or inconclusive. Unless noted, on the % scale 0 is the no-effect control and ±100 the full control effect.

SMILES	TDP1 cell noCPT	LDHA inh	RORg inh	IL1B secr inh	Gal4-VP16 FLuc	DT40 TDP1 CPT
COC(=O)c1cccc(Nc2cc(C)nc(-c3ccccc3O)n2)c1	16µM*	0	76%	-3	-3%[0.365 µM]	?
Oc1c(C=NCc2ccc(F)cc2)[nH]c2ccc(Br)c(Cl)c12	.	.	-33%	.	-2%	.
C=CCC[C@H](Cc1ccc(F)cc1)C(=O)OC[C@@H](C)NC(=O)[C@@H](CC=C)CC(=O)N[C@@H](CO)Cc1ccccc1	15µM*	-6	.	-11	.	?
CCC(=O)Nc1ccc(-c2nnc(-c3ccccc3)o2)cc1	1%	-20	?	-14	?	-4%
O=C(NC12CC3CC(CC(C3)C1)C2)c1ccc(-c2nc3ccccc3s2)s1	.	-2	.	.	.	.
O=C(Nc1ccc(Cl)cn1)C1CCN(c2ncnc3c2nc2n3CCCCC2)CC1	16µM*	-3	?	-91*	?	?
COCCn1c(COc2ccccc2-c2ccccc2)nnc1SCC(=O)c1ccccc1Cl	.	2	.	.	.	.
Cc1ccc(-c2nc(-c3ccncc3)no2)cc1	-20%	3	14µM*	-3	?	0%
CC(Oc1ccc(Br)cc1)C(=O)Nc1nc(-c2ccccn2)cs1 (stereo not given)	3.3µM*	-4	2.5µM*	-99*	3.2µM*	4.6µM*
C=CCOc1ccc(CNCc2ccco2)cc1	.	-5	.	.	.	.
Cc1ccccc1C(=O)Nc1ccc(Cl)c(C(F)(F)F)c1	.	7	.	.	.	.
COc1ccc(C2=C(Nc3ccccc3)c3ccccc3C2=O)cc1	?	-5	-22%	16	-13%	-12%
COc1cc(/C=N/NC(=O)c2cccc([N+](=O)[O-])c2)ccc1OC(=O)c1ccco1	-16%	-4	?	-1	25%	3%
COC(=O)NC(=S)Nc1ccc(Oc2ccc(Cl)cc2Cl)c(Cl)c1	4.6µM*	0	2.2µM*	48	?	9.2µM*
N#Cc1nc(-c2ccc(OCc3ccccc3Cl)cc2)oc1N1CCCCCC1	11µM*	-15	.	.	.	?
CCOc1ccc(OCC)c(NC(=O)CN2CCN(c3cccc(C)c3)CC2)c1	16µM*	-24	15%	22	2%	23µM*
Cc1ccccc1N=C(c1ccccc1)C1C(=O)c2ccccc2C1=O	10µM*	2	.	-19	.	10µM*
COc1ccc(C2C(=O)c3ccccc3C2=O)c(OC)c1	-7%	-6	-4%	52	4%	-7%
CC1(C(=O)NS(=O)(=O)c2ccccc2C(F)(F)F)CCN1C(=O)CCc1ccccc1 (stereo not given)	7%	-11	.	-54*	.	9%
Cc1ccc(S(=O)(=O)N2[C@@H](Cc3ccccc3)CO[C@H]2CC(=O)c2ccccc2)cc1	-27%	-4	.	-6	.	-23%
Cc1cc(-c2n[nH]c(=S)n2/N=C/C=C/c2ccco2)n[nH]1	-8%	-14	-2%	7	-1%	22%
CCOC(=O)CN1C(C(=O)c2ccccc2)=C(OC(=O)c2ccco2)c2ccccc2S1(=O)=O	.	4	.	.	.	.
O=C(CN1CCN(c2ccccc2O)CC1)N1N=C(c2cc3ccccc3o2)CC1c1ccco1 (stereo not given)	.	0	.	.	.	.
COc1cc2ccccc2cc1C(=O)N/N=C/c1ccc2c(c1)OCO2	2.6µM*	-1	25%	51	-7%	4.6µM*
COc1ccc(S(=O)(=O)CCC(=O)N2CCN(c3ccccc3F)CC2)cc1	?	-5	36%	-7	-6%	-7%
SMILES	TDP1 cell noCPT	LDHA inh	RORg inh	IL1B secr inh	Gal4-VP16 FLuc	DT40 TDP1 CPT
COc1ccc(NC(=O)C(c2ccccc2F)n2c(=O)c(-c3cc4ccccc4[nH]3)nc3ccccc32)cc1 (stereo not given)	13µM*	0	.	-10	.	16µM*
CCOc1ccc(OCC)c(NC(=O)CN2CCN(c3cccc(C)c3)C(C)C2)c1 (stereo not given)	15µM*	?	24%	-25	-18%	15µM*
O=C(CCN=C1NS(=O)(=O)c2ccccc21)N(Cc1ccccc1F)C1CC1	.	8	.	.	.	.
COc1ccc2nccc(/C=C/c3ccc(N(C)C)cc3)c2c1	11µM*	6	.	.	.	?
O=C1CC(c2cccc(Cl)c2Cl)c2cc3c(cc2N1)OCCO3 (stereo not given)	21µM*	-4	.	.	.	?
O=C(NC(=S)NC1CCCCCC1)c1cncc(Br)c1	-27%	-6	3.5µM*	0	6.3µM*	6%
Cc1ccc2nc(CC(C)(C)CC(=O)O)c[n+]([O-])c2c1	.	-6	.	.	.	.
O=C(c1ccccc1)C(Cl)C(c1ccccc1)C1(Cl)CCCCC1=O (stereo not given)	.	-15	.	.	.	.
COc1ccc(S(=O)(=O)NCCc2csc(-c3cccnc3)n2)cc1	-29%	0	19%	1	-3%	15µM*
CC(=O)Nc1cccc(/C(C)=N/NC(=S)NC(C)C)c1	4.6µM*	-6	7.9µM*	-27	?	3.7µM*
CCCCC(=O)NC(NC(=O)CCCC)c1ccc(Cl)cc1	.	-1	.	.	.	.

High-throughput results deposited in PubChem by National Center for Advancing Translational Sciences (NCATS).
